# Reference: PubChem BioAssay AID652115 (Broad Institute, 2013)
# Where “and” joins values, the source holds several entries; their conditions need not be identical. Identical values can stand only once. The whole screen tested about 330,000 compounds, of which about 3,800 (1.2%) were called active. No stated cut-off is given here; in the data, active means inhibition above about 15%; inconclusive means no clear call, values can overlap the other calls; inactive means below that. Only a selection was taken, and actives are over-represented in it overall.
# Target: NAD-dependent protein deacylase sirtuin-5, mitochondrial (Homo sapiens) (UniProt Q9NXA8)
# Experiment: SIRT5 desuccinylase inhibitors, primary screen, biochemical, fluorescence imaging, single point, set 5 (AID 652115)
# Settings: Purified SirT5, succinyl-peptide AMC, trypsin-coupled fluorescence; at 15 µM; active compounds read high
# Sequence of NAD-dependent protein deacylase sirtuin-5, mitochondrial (Homo sapiens) (Q9NXA8 whole entry, looked up): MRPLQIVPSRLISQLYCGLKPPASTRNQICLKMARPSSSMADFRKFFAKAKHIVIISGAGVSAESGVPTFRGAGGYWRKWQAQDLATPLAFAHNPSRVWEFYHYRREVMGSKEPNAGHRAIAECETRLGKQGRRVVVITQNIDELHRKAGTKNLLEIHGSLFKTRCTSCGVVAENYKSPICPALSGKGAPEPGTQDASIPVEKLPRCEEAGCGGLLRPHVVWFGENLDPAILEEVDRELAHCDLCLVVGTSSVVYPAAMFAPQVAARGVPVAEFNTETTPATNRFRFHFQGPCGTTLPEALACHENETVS
row,Structure (SMILES),inhibition
1,C[C@@H]1CCCCO[C@@H](CN(C)C(=O)Nc2ccc(C(F)(F)F)cc2)[C@H](C)CN([C@@H](C)CO)C(=O)c2cc(N(C)C)ccc2O1,2.03% (inactive)
2,O=C(C[C@@H]1C[C@H]2c3cc(NS(=O)(=O)c4ccc(F)cc4)ccc3O[C@H]2[C@@H](CO)O1)NCc1ccccc1F,2.14% (inactive)
3,C[C@@H]1CN([C@@H](C)CO)C(=O)c2cc(NC(=O)Cc3ccccc3)ccc2O[C@H]1CN(C)Cc1ccc(Cl)c(Cl)c1,14.1% (inactive)
4,O=C(CC1CC1)Nc1ccc2c(c1)[C@@H]1C[C@@H](CC(=O)NC3CCCCC3)O[C@@H](CO)[C@@H]1O2,-2.5% (inactive)
5,CO[C@@H](CN(C)C(=O)c1cnccn1)[C@@H](C)CN([C@@H](C)CO)S(=O)(=O)c1ccc(F)cc1,3.39% (inactive)
6,COc1ccccc1NC(=O)N[C@H]1C=C[C@H](CC(=O)N[C@@H](C)c2ccccc2)O[C@H]1CO,-1.94% (inactive)
7,C[C@H](O)C#Cc1ccc2c(c1)O[C@@H](CN(C)C(=O)C1CCCCC1)[C@H](C)CN([C@@H](C)CO)S2(=O)=O,5.37% (inactive)
8,COc1ccc(NC(=O)N(C)C[C@@H]2OCCCC[C@H](C)Oc3ccc(NS(=O)(=O)c4cccs4)cc3C(=O)N([C@@H](C)CO)C[C@@H]2C)cc1,-0.093% (inactive)
9,COCC(=O)N(C)C[C@H]1Oc2cc(C#C[C@@H](C)O)ccc2S(=O)(=O)N([C@H](C)CO)C[C@H]1C,-5.34% (inactive)
10,CCCNC(=O)N1[C@@H]2c3ccc(-c4ccccc4OC)c(=O)n3C[C@H]1[C@H](CO)[C@H]2C(=O)N(C)C,-22.3% (inactive)
11,CC(C)NC(=O)N1[C@@H]2c3ccc(-c4ccc(F)cc4)c(=O)n3C[C@@H]2[C@@H](CO)[C@@H]1C(=O)N1CCOCC1,-2.98% (inactive)
12,COCc1cc(N2CCN(C(=O)OC(C)(C)C)C[C@@H]2C)ccc1N1CCN(Cc2ccccc2)[C@H](C)C1,-1.86% (inactive)
13,COc1ccc(CN(C)C[C@H]2Oc3c(NS(=O)(=O)c4ccccc4)cccc3C(=O)N([C@@H](C)CO)C[C@H]2C)cc1,26.9% (active)
14,C[C@@H]1CCCCO[C@H](CN(C)S(=O)(=O)c2ccc(F)cc2)[C@H](C)CN([C@@H](C)CO)C(=O)c2cc(NS(=O)(=O)c3ccccc3)ccc2O1,4.58% (inactive)
15,CN1C(=O)c2cc(NC(=O)C3CCOCC3)ccc2OC[C@@H]2O[C@H](CC(=O)NCc3ccccc3F)CC[C@H]21,-13.7% (inactive)
16,CO[C@@H]1CC[C@@H]2CCOc3c(C#N)cccc3C(=O)N(C)C[C@@H](C)C(=O)N(C)C[C@@H]1O2,0.964% (inactive)
17,Cc1ccc(NC2=C(Cl)C(=O)OC2OC(=O)c2ccccc2C)cc1 (stereo unspecified),17.3% (active)
18,CS(=O)(=O)Nc1ccc2c(c1)[C@H]1C[C@@H](CC(=O)NCCc3ccccc3)O[C@@H](CO)[C@H]1O2,21.9% (active)
19,CC(Oc1ccc(F)cc1F)C(=O)/C=C/N(C)C (stereo unspecified),38.2% (active)
20,O=C(NC1CCCC1)[C@H]1[C@H](CO)[C@H]2Cn3c(ccc(-c4ccccc4F)c3=O)[C@@H]1N2C(=O)CC1CC1,-18.6% (inactive)
21,COc1ccc(NC(=O)Nc2ccc3c(c2)CC(=O)N([C@@H](C)CO)C[C@H](C)[C@@H](CN(C)Cc2ccc4c(c2)OCO4)O3)cc1,3.53% (inactive)
22,COc1cccc(-c2cnc3c(c2)C(=O)N([C@@H](C)CO)C[C@H](C)[C@H](CN(C)C(C)=O)O3)c1,2.24% (inactive)
23,COc1ccccc1-c1cnc2c(c1)C(=O)N([C@@H](C)CO)C[C@@H](C)[C@H](CN(C)Cc1cccnc1)O2,0.854% (inactive)

row,Structure (SMILES),inhibition
1,CCC(=O)N1[C@H](C(=O)NC2CCC2)[C@@H](CO)[C@@H]2Cn3c(cccc3=O)[C@@H]21,-8.06% (inactive)
2,CC(C)(C)c1cc(C(=O)NN)n(Cc2ccc(Cl)cc2Cl)n1,1.67% (inactive)
3,Cc1ccc(S(=O)(=O)Nc2ccc3c(c2)C(=O)N([C@@H](C)CO)C[C@@H](C)[C@H](CN(C)Cc2ccc(Cl)c(Cl)c2)OCCCC[C@@H](C)O3)cc1,17.4% (active)
4,COc1ccc2c3c(n(C)c2c1)[C@H](CO)N(C(C)=O)CC31CCN(Cc2cccnc2)CC1,-0.634% (inactive)
5,COc1ccc(S(=O)(=O)N(C)C[C@H]2OCCCC[C@H](C)Oc3ccc(NS(=O)(=O)c4ccc(F)cc4)cc3C(=O)N([C@@H](C)CO)C[C@@H]2C)cc1,20.4% (active)
6,COc1cc(/C=C2/C(=O)NN(c3cccc(Cl)c3)C2=O)cc(Br)c1O,9.45% (inactive)
7,CC(C)NC(=O)Nc1ccc2c(c1)C(=O)N([C@H](C)CO)C[C@H](C)[C@@H](CN(C)Cc1ccc(C(F)(F)F)cc1)OCCCC[C@@H](C)O2,0.221% (inactive) and 2.28% (inactive)
8,C[C@H](CO)N1C[C@H](C)[C@H](CN(C)C(=O)CCC(F)(F)F)OCCCC[C@H](C)Oc2ccc(NS(=O)(=O)c3ccc(F)cc3)cc2C1=O,6.37% (inactive)
9,C[C@H](CO)N1C[C@H](C)[C@@H](CN(C)C(=O)Cc2ccncc2)Oc2ncc(C#CCN(C)C)cc2C1=O,6.32% (inactive)
10,COCC(=O)N1CC(=O)N2[C@H](C1)[C@H](c1ccc(C#CC3CCCCC3)cc1)[C@@H]2CO,-2.8% (inactive)
11,Cc1ccc(NC(=O)Cc2nnc(SCC(=O)Nc3nncs3)n2C)cc1,17.8% (active)
12,Cc1ccc(S(=O)(=O)N(C)C[C@@H]2OCCCC[C@@H](C)Oc3ccc(NS(=O)(=O)c4ccccc4)cc3C(=O)N([C@H](C)CO)C[C@@H]2C)cc1,15% (inactive)
13,COc1cccc(CNc2nc(NCc3cccs3)nc3ccsc23)c1,-1.12% (inactive)
14,COc1ccc(NC(=O)N[C@H]2CC[C@H](CCn3cc(-c4ccccc4F)nn3)O[C@H]2CO)cc1,-0.072% (inactive)
15,C[C@@H]1CN([C@@H](C)CO)C(=O)c2cccc(NC(=O)c3cnccn3)c2O[C@H]1CN(C)Cc1ccc(-c2ccccc2)cc1,-1.19% (inactive)
16,COCC#Cc1ccc2c(c1)O[C@@H](CN(C)S(C)(=O)=O)[C@H](C)CN([C@H](C)CO)S2(=O)=O,-0.381% (inactive)
17,C[C@H]1CN([C@@H](C)CO)S(=O)(=O)c2ccc(C3=CCCC3)cc2O[C@H]1CN(C)C(=O)Nc1ccc2c(c1)OCO2,16.2% (active)
18,COCC#Cc1cnc2c(c1)C(=O)N([C@H](C)CO)C[C@H](C)[C@H](CN(C)C(=O)Nc1ccccc1OC)O2,3.78% (inactive)
19,Cc1ccccc1NC(=O)CSC(=O)c1ccccc1,-2.14% (inactive)
20,CN(c1ccccc1)S(=O)(=O)c1ccc2[nH]c(=O)[nH]c2c1,-0.22% (inactive)
21,O=S1(=O)CC(N2CCN(CCO)CC2)CN1Cc1cn(Cc2ccc(Cl)cc2)nn1 (stereo unspecified),32.8% (active)
22,COc1ccc2c3c(n(C)c2c1)[C@H](CO)N(S(=O)(=O)c1ccc(C)cc1)CC31CN(C(=O)c2ccccn2)C1,1.96% (inactive)
23,Cc1cccc(C(=O)NCc2nnc(SC(C)C(=O)Nc3nnc(C)s3)n2C)c1 (stereo unspecified),21.7% (active)
